Compound activity from PubChem.
Pemphigus Ab inh = inhibitors of pemphigus antibody binding to human desmoglein-3 | P32926 | DSG3-coupled beads, scFv-anti-DSG3-GFP binding, flow cytometry; hits give low values | binding (percent of control), % at 10 µM | 310,000 compounds, 0.48% hits | AID 588358;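 active = binding more than 3 SD below its plate's average and above zero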;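 also: hits lower antibody fragment binding to DSG3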
ADAM17 inh = inhibitors of human ADAM17. P78536. recombinant ADAM17, EDANS/DABCYL FRET peptide cleavage. inhibition, % at 6.95 µM. 370,000 compounds, 0.83% hits;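 active = inhibition above the mean of compounds lying between control limits plus 3 SD, set per campaign, cut at about 8.5% in these data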
ADAM10 inh = ADAM10 inhibition, QFRET primary screen | O14672 | recombinant ADAM10, EDANS/DABCYL FRET peptide cleavage, 3 h | 370,000 compounds, 0.62% hits | inhibition, % at 7 µM;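 active = inhibition above a per-campaign cutoff equal to the mean of compounds falling between control-based bounds plus 3 SD, cut at about 20% in these data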
Target sequence (O14672 214-748 limits assumed): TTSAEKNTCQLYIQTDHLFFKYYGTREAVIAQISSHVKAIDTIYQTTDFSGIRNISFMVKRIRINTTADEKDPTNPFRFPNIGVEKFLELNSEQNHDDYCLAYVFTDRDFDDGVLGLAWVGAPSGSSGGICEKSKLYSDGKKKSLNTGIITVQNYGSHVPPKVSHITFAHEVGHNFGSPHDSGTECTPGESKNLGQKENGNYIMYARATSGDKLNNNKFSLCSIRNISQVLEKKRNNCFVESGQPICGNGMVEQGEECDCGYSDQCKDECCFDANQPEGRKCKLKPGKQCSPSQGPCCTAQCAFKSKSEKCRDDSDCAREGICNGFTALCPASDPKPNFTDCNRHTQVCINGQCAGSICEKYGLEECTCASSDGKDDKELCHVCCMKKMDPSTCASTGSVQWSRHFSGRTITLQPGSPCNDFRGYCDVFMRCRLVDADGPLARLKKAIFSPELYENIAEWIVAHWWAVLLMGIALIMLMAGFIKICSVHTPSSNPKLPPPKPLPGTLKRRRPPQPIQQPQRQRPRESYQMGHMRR
MPTP block = permeability transition pore inhibition; AID 602449; isolated mouse mitochondria, Ca2+ swelling absorbance, 30 min; 360,000 compounds, 1.4% hits; inhibition, % at 10 µM;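 active = inhibition of 50% or more, scaled per plate between neutral and stimulator controls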
KLK7 zymogen act = activators of human kallikrein-7 zymogen; P49862; 370,000 compounds, 0.9% hits; purified proKLK7, EDANS-DABCYL substrate fluorescence; 100% is mature enzyme control, 0% vehicle; AID 652039; activation, % at 7 µM;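 active = activation above the mean of all tested compounds plus 3 SD, computed per campaign excluding outliers beyond control limits, cut at about 13% in these data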
rCAG RNA binder = molecules binding r(CAG) RNA repeats. 370,000 compounds, 1.3% hits. r(CAG) RNA repeat, TO-PRO-1 dye displacement fluorescence. inhibition, % at 3 µM;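 active = inhibition above the plate cutoff, the mean of all test compounds on that plate plus 3 SD, cut at about 35% in these data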;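 also: higher means more dye released from RNA so lower well fluorescence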
ADAM10 ctr = counter-screen for ADAM17 exosite inhibitors: inhibitors of human ADAM10; shares compounds with ADAM17 inh; recombinant ADAM10, EDANS/DABCYL FRET peptide cleavage, 3 h; inhibition, % at 6.95 µM; 2,900 compounds, 47% hits; AID 743256;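 active = mean inhibition over the triplicate runs exceeds the activity threshold set in the earlier primary screen, cut at about 20% in these data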
ADAM17 confirm = confirmation of inhibitors of human ADAM17; shares compounds with ADAM17 inh; recombinant ADAM17, EDANS/DABCYL QFRET peptide cleavage; inhibition, % at 6.95 µM; 2,900 compounds, 65% hits;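 active = mean inhibition across replicates above the hit cutoff set in the primary screen, cut at about 8.5% in these data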
A number is an active result; – = inactive; · = no result shown. Hits are enriched below; roughly 4.7% of the tested compounds scored in any of these assays.

SMILES	Pemphigus Ab inh	ADAM17 inh	ADAM10 inh	MPTP block	KLK7 zymogen act	rCAG RNA binder	ADAM10 ctr	ADAM17 confirm
Nc1ccc(-c2nc3ccccc3[nH]2)cc1	–	–	–	–	–	–	·	·
CS(=O)(=O)c1ccccc1-c1nc(-c2ccc(C(F)(F)F)cc2)no1	–	8.7	–	–	–	–	–	–
CCOC(=O)[C@H]1[C@H]2COc3ccccc3[C@@H]2N2C(=O)c3cc(Br)ccc3NC(=O)[C@@]12C	–	–	–	–	–	–	·	·
CCOCCCn1c(SC(C(=O)Nc2cc(C)ccc2C)c2ccccc2)nnc1-c1ccc(Cl)cc1 (stereo not given)	–	9.9	–	–	–	–	–	–
CCOC(=O)C1=CCN(S(=O)(=O)c2ccc(C)cc2)C1c1ccc(CC)cc1 (stereo not given)	·	8.8	–	–	–	–	20.1	15.8
COC(=O)Cc1c(C)c2ccc(OCC(C)=O)c(C)c2oc1=O	–	–	–	–	–	–	·	·
Cc1ccc(C)c(OCCC(=O)OCC(=O)Nc2cccc(S(=O)(=O)N3CCCC3)c2)c1	–	8.8	–	–	–	–	25	13
CCOC(=O)c1cc(OC(=O)c2ccccc2OC)n(-c2ccccc2)n1	–	11	–	–	–	–	–	12
CC(C)c1ccc([C@@H]2O[C@H](C)CC3=C2C(=O)OC(C)(C)O3)cc1	·	–	–	–	–	–	·	·
CC(C)(C)NC(=O)C(c1ccc(O)cc1)N(C(=O)Cn1nnc(-c2ccc(F)cc2)n1)c1ccccc1F (stereo not given)	–	9.9	–	–	–	–	39	18
CC[C@@H]1C=C(C(=O)O)[C@H](c2ccc(Cl)cc2)N1S(=O)(=O)c1ccc(C)cc1	–	8.6	–	–	–	–	–	–
Oc1ccccc1C=NNC(=S)NC1CC2C=CC1C2 (stereo not given)	–	–	–	–	–	–	·	·
O=S(=O)(Nc1ccc2c(c1)OCO2)c1cccc(Br)c1	–	–	–	–	–	–	·	·
CC(=O)c1ccccc1OCC(O)CN1CCN(C(c2ccccc2)c2ccccc2)CC1 (stereo not given)	·	11.2	–	–	–	–	–	–
COc1ccccc1NNC(=O)c1cc(C(C)(C)C)nn1Cc1ccccc1	–	–	–	–	–	–	·	·
O=C(Cc1ccccc1)NC1CCN(C(=O)NCc2ccccc2)CC1	–	–	–	–	–	–	·	·
CC[n+]1ccccc1/C=C/c1ccc(N(C)C)cc1	–	–	–	–	–	–	·	·
CSc1ccc(C(O)c2ncc(-c3cccc(OCc4ccccc4)c3)[nH]2)cc1 (stereo not given)	·	9.3	–	–	–	–	23.5	11.5
COc1cccc(NC2c3ccccc3C(=O)N2Cc2ccccc2Cl)c1 (stereo not given)	–	11.7	–	–	–	–	–	10.8
CC(C(=O)N1CCCC1)N(c1ccccc1)S(C)(=O)=O (stereo not given)	–	–	–	–	–	–	·	·
COCCNC(=O)C(=O)c1c(-c2ccccc2)[nH]c2ccccc12	–	–	–	–	–	–	·	·
CCN1C(=O)[C@@H]2[C@@H](c3ccc(-c4ccc(OC)cc4)c(OC)c3)N3CCCC[C@@]3(C(=O)OC)[C@@H]2C1=O	–	9.3	–	–	–	–	–	–
CC(C)(C)[C@@H]1COC(=O)[C@H](Cc2ccc(F)cc2)CC/C=C\C[C@H](CC(=O)N(CCO)Cc2ccccc2)C(=O)N1	–	11.0	–	–	–	–	–	–
O=C(NCCN1CCN(C(=O)c2ccc(F)cc2)CC1)C(=O)NCc1ccccc1	–	–	–	–	–	–	·	·
COc1ccc(NC(=O)COc2ccccc2Cc2ccccc2)cc1S(N)(=O)=O	–	11	–	–	–	–	–	–
SMILES	Pemphigus Ab inh	ADAM17 inh	ADAM10 inh	MPTP block	KLK7 zymogen act	rCAG RNA binder	ADAM10 ctr	ADAM17 confirm
Cc1cc(NS(=O)(=O)c2ccc(NC(=O)COc3ccc(Cl)cc3)cc2)no1	–	–	–	–	–	–	·	·
C[C@@H]1CN([C@@H](C)CO)C(=O)CCCn2cc(nn2)CO[C@H]1CN(C)C(=O)NC1CCCCC1	·	–	–	·	–	–	·	·
CCNC(=S)N/N=C/c1cn(Cc2ccccc2F)c2ccccc12	–	9.1	–	–	–	–	–	20
COc1ccc(CCNc2oc(COc3ccc(Br)cc3)nc2C#N)cc1OC	–	10	–	–	–	–	34	19
COC(=O)C1=C(C(=O)OC)SC2(S1)C(C(=O)OC)=C(C(=O)OC)SC1=C2c2cccc(C)c2NC1(C)C	–	12.8	–	–	–	–	–	10.7
COc1ccc(Nc2oc(COc3ccc(Cl)cc3)nc2C#N)cc1	–	13	26	–	–	–	31	18
CC1(C(=O)NS(=O)(=O)c2cccs2)CCN1C(=O)C1(c2ccc(Cl)cc2)CCC1 (stereo not given)	·	–	–	–	–	–	·	·
COc1ccccc1C1N(c2ccc(Cl)cc2)C(=O)C2CCCN21 (stereo not given)	–	9.8	–	–	–	–	–	–
O=C(O)COn1c(-c2ccccc2)nc2ccc([N+](=O)[O-])cc21	–	–	–	–	–	–	·	·
O=c1cc(-c2ccccc2Cl)oc2c(NS(=O)(=O)c3ccccc3OC(F)(F)F)ccc(O)c12	–	8.9	–	·	–	–	34	20
O=C(c1ccc(S(=O)(=O)Cc2ccccc2F)c([N+](=O)[O-])c1)N1CCCC1	–	–	–	–	–	–	·	·
CSc1ccccc1NC(=O)CO/N=C(\C)c1cc2ccccc2o1	–	–	–	–	–	–	·	·
O=C(Nc1ccc(S(=O)(=O)N2CCCCC2)cc1)c1ccc(CN2CCc3ccccc3C2)cc1	–	8.8	–	–	–	–	–	9.6
COC(=O)c1ccc2nc(NC(=O)C(C)(C)C)sc2c1	–	–	–	–	–	–	·	·
O=C(CN1CCN(c2cccc(C(F)(F)F)c2)CC1)Nc1cccc(C(F)(F)F)c1	–	8.8	–	–	–	–	24	12
COc1ccc(CCNC(=O)c2cccc(NC(=O)CC3SC(N4CCCCC4)=NC3=O)c2)cc1OC (stereo not given)	–	–	–	–	–	–	·	·
CCOC(=O)c1csc(NC(=O)C2CCCN(S(=O)(=O)c3ccc([N+](=O)[O-])cc3)C2)n1 (stereo not given)	·	–	–	·	–	–	·	·
O=S1(=O)C[C@H](N2CCC[C@@H]2CO)[C@@H](COCc2ccccc2)N1	·	–	–	–	–	–	·	·
